An excerpt weighted towards active compounds, which were near 5.7% of everything screened.
IL1B secr inh: blocks inflammasome-driven IL-1 beta release; activity change, % at 57.5 µM; AID 743279; THP-1 LPS/ATP IL-1B secretion, AlphaLISA, 16 h; stronger effect = lower value; 360,000 tested, 4.7% active; in the data active = activity change below about -50%; inconclusive = mostly about -30% to -49%
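Secreted IL-1B measured by AlphaLISA bead assay after 16 h compound exposure of THP-1 cells; compounds (final up to 57.5 uM) added 1 h before LPS (250 ng/mL) and ATP (1.25 mM) stimulation; lower signal means less secretion.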
ATXN2 expr inh: ATXN2 expression inhibition. HEK-293 ATXN2-luciferase reporter, luminescence, 24 h. Potency, µM (series often up to 57 µM), usual class: inhibitors. 360,000 tested, 0.72% active; note: nearly all actives have a fitted effect of over 55% in size
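qHTS (up to 57 uM final) was run with 24 h compound exposure of reporter cells at 37 °C. Each well was multiplexed: SteadyGlo luminescence measured ATXN2-luciferase expression after a fluorogenic Gly-Phe-AFC viability readout (25 uM final).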
HepG2 viability: kills HepG2 cells in TGF-b inhibitor counter-screen. AID 588856. HepG2 CAGA-GFP viability, ATP luminescence, 18 h. 410,000 tested, 0.76% active. Potency, µM (highest dose often 46.1 µM), most hits filed as cytotoxic
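CellTiter-Glo luminescence gave cytotoxicity after 18 hours at 37 degrees C. The cells were HepG2 CAGA-GFP in 1% FBS DMEM, stimulated with 500 pg/mL TGF-beta after compound addition. %Activity was normalised to no-cell wells (complete cell-killing) and DMSO (no toxicity), and curves were fitted and classified.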
TGFb inhibitor: inhibitors of TGF-b signaling. HepG2 CAGA-GFP TGF-b/SMAD3 reporter, GFP fluorescence, 18 h; TGF-beta stimulated, 500 pg/mL final. Potency, µM (doses to about 46.1 µM), actives largely listed as inhibitors. 410,000 tested, 1.2% active; note: nearly all actives have a fitted effect of over 65% in size
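HEPG2 CAGA-GFP, 1000 cells/well; 2 h settle, 37 C; cpd via pin tool; TGF-b 500 pg/mL final; 18 h, 37 C; GFP imaging ex488/em500-530; %Activity normalised to -TGF-b and +DMSO controls; CRC fit, curve class.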
ATXN viability: reduces viability in counter-screen for ATXN expression inhibitors; Potency, µM (series often up to 56.7 µM), hits mostly cytotoxic; AID 651635; 400,000 tested, 0.49% active; S2 cells (HEK-293 line with an ATXN2-luciferase reporter) viability, CellTiter-Fluor protease fluorescence, 24 h; note: nearly all actives have a fitted effect of over 40% in size
Large screens that a line does not name were inactive; ! = a repeat was not active. Unless noted, calls come from the whole dose curve; as a rule, active = well fitted curve in the direction sought with a large enough effect; inconclusive = small, poorly fitted or top-dose-only effect, or another doubt; inactive = no such curve, though single readings can be large; an effect the other way counts as inactive or inconclusive.

CCOC(C(=O)OCCN(C)C)(c1ccccc1)c1ccccc1	none (no result: IL1B secr inh, HepG2 viability, TGFb inhibitor)
CCC(COC(=O)c1cc(OC)c(OC)c(OC)c1)(c1ccccc1)N(C)C (configuration not stated)	IL1B secr inh -53!
COC(=O)C12OCC34C(CC5C(C)=C(O)C(=O)CC5(C)C3C(O)C1O)OC(=O)C(OC(=O)/C=C(\C)C(C)C)C24 (configuration not stated)	IL1B secr inh -98.2, ATXN viability inconclusive
CC12Cc3cn[nH]c3C=C1CCC1C2CCC2(C)C1CCC2(C)O (configuration not stated)	IL1B secr inh -90.8
CCCCOP(=O)(c1ccc(N(C)C)cc1)C(Nc1ccccc1)c1ccccc1 (configuration not stated)	IL1B secr inh -95.6, ATXN2 expr inh inconclusive, TGFb inhibitor 15.8µM, ATXN viability inconclusive
C=CC[C@]1(O)CC[C@H]2[C@@H]3CCC4=CC(=O)CCC4=C3C=C[C@@]21C	none (no result: IL1B secr inh, HepG2 viability, TGFb inhibitor)
C/C=C1/C[C@@H](C)[C@@](C)(O)C(=O)OCC2=CCN3CC[C@@H](OC1=O)[C@@H]23	none (no result: IL1B secr inh, ATXN2 expr inh, ATXN viability)
c1ccc2c(N3CCNCC3)nsc2c1	IL1B secr inh -54, ATXN2 expr inh inconclusive
CC(=NNC(=S)N1CC2CCC(CC2)C1)c1nccs1	IL1B secr inh -100.2, TGFb inhibitor inconclusive, ATXN viability inconclusive
CCOc1ccc(N(C(C)C(=O)Nc2cc(Cl)ccc2OC)S(C)(=O)=O)cc1 (configuration not stated)	TGFb inhibitor inconclusive, ATXN viability inconclusive (no result: IL1B secr inh)
O=C(Nc1ccc(C(=O)O)cc1)Oc1ccc(N(CCCl)CCCl)cc1	ATXN2 expr inh inconclusive, ATXN viability inconclusive
CCCCn1c(=O)c(C(=O)Nc2ccccc2C)c(O)c2ccccc21	none
OC(CN1CC=C(c2ccccc2)CC1)c1ccccc1 (configuration not stated)	none
C[C@@H]1O[C@@H](O[C@@H]2C=C3CCC4C(CC[C@]5(C)[C@@H](c6ccc(=O)oc6)CC[C@]45O)[C@@]3(C)CC2)[C@H](O)[C@H](O)[C@H]1O (some centres not stated)	IL1B secr inh -52, ATXN viability inconclusive
O=[N+]([O-])/C=C/c1c(Cl)cccc1Cl	IL1B secr inh -98.9, ATXN2 expr inh inconclusive, HepG2 viability 10µM, TGFb inhibitor 2.82µM (no result: ATXN viability)
Nc1ccc(N=Nc2ccccc2)cc1	ATXN viability 22µM!
O=C(OC1CCN(CCCl)CC1)C(c1ccccc1)c1ccccc1	IL1B secr inh -71.2
CCOC(=O)N1CCC(NC(=O)c2ccc3c(c2)N(Cc2cccc(C)c2)C(=O)c2ccccc2S3(=O)=O)CC1	TGFb inhibitor inconclusive (no result: IL1B secr inh)
O=[N+]([O-])c1ncc[nH]1	none (no result: IL1B secr inh, HepG2 viability, TGFb inhibitor, ATXN viability)
OC(COCc1ccc(Cl)cc1)CN1CC=C(c2ccccc2)CC1 (configuration not stated)	IL1B secr inh -70.1!, HepG2 viability 28.2µM!, TGFb inhibitor inconclusive, ATXN viability inconclusive
CCOc1cc(CNCCc2c[nH]c3ccccc23)cc(Cl)c1OCC	IL1B secr inh -96.6, ATXN2 expr inh inconclusive, TGFb inhibitor inconclusive, ATXN viability inconclusive
O=S(=O)(c1ccccc1C(F)(F)F)N1CCN(c2ncnc3sccc23)CC1	IL1B secr inh -62, ATXN2 expr inh inconclusive, TGFb inhibitor 13µM
O=Nc1c(O)c2ccccc2c2ccccc12	IL1B secr inh -76.4, ATXN2 expr inh 7.94µM, HepG2 viability 2.82µM, TGFb inhibitor 2.24µM, ATXN viability 15.8µM
CC(C)OCCCNC(=O)c1c(N)n(CC2CCCO2)c2nc3ccccc3nc12 (configuration not stated)	IL1B secr inh -64, ATXN2 expr inh inconclusive, TGFb inhibitor inconclusive (no result: ATXN viability)
O=S(=O)(c1ccc(F)c(F)c1F)N1CCN(c2ncnc3sccc23)CC1	TGFb inhibitor inconclusive
CCN1/C(=C\C=C\C2=[N+](CC)c3ccccc3C2(C)C)C(C)(C)c2ccccc21	IL1B secr inh -98.1, ATXN2 expr inh inconclusive, TGFb inhibitor inconclusive, ATXN viability 2.82µM
CC(=O)C1CCC2(O)C3CCC4=CC(=O)CCC4(C)C3CCC12C (configuration not stated)	none
Cc1ccc(-n2nc3c(=O)n(CC(=O)NCC(C)c4ccccc4)nc(C)c3c2C)cc1 (configuration not stated)	ATXN viability inconclusive (no result: IL1B secr inh)
CC(C)(C)C1CCc2onc(C(=O)O)c2C1 (configuration not stated)	ATXN viability inconclusive
